Test results taken from PubChem BioAssay (Tox21).
Records with an inconclusive call do not appear. Where a call stands in place of a potency, no number is given. Calls of active or inactive are those of the source. The call rests on the fitted dose curve; in most records, active means well fitted curve in the direction sought with a large enough effect in the signal ratio in the repeat runs (not every such curve was filed as active); inconclusive means weak or mixed curves, or effect the other way; inactive means no such curve, though single readings can be large or run the other way; the % refers to the signal ratio.

These compounds were tested against Estrogen receptor (Homo sapiens) (UniProt P03372) (assay: qHTS assay to identify small molecule antagonists of the estrogen receptor alpha (ER-alpha) signaling pathway (AID 743069)). Conditions: HEK293 ER-alpha-UAS-bla, beta-lactamase ratio, antagonist mode; series mostly up to 69.4 µM.
Estrogen receptor (Homo sapiens), sequence (P03372 whole entry, looked up): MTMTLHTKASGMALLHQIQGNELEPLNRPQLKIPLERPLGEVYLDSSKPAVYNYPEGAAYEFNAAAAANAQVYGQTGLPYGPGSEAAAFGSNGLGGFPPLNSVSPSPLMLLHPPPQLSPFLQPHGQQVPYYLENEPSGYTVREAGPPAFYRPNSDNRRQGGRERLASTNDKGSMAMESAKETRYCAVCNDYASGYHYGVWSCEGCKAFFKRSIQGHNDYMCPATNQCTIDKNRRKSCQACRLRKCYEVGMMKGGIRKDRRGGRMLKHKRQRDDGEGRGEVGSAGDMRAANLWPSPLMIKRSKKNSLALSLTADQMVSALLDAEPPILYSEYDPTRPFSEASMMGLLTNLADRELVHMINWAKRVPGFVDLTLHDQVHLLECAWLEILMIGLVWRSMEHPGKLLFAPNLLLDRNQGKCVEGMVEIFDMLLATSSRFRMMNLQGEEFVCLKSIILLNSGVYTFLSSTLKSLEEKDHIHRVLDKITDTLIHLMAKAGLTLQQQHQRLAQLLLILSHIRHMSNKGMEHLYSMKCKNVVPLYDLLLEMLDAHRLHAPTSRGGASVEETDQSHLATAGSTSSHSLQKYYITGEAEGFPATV
Description: National Center for Advancing Translational Sciences [NCATS]
NIH Chemical Genomics Center [NCGC]
U.S. Environmental Protection Agency [EPA]
National Institutes of Environmental Health Sciences [NIEHS]
National Toxicology Program [NTP]
U.S. Food and Drug Administration [FDA]
Estrogen receptor (ER), a nuclear hormone receptor, plays an important role in development, metabolic homeostasis and reproduction. Two subtypes of ER, ER-alpha and ER-beta have similar expression patterns with some uniqueness in both types. Endocrine disrupting chemicals (EDCs) and their interactions with steroid hormone receptors like ER causes disruption of normal endocrine function. To identify the compounds that inhibit ER signaling, an ER-alpha-UAS-bla GripTiteTM cell line (Invitrogen, Carlsbad, CA, USA) containing a beta-lactamase reporter gene under the control of an Upstream Activator Sequence (UAS) stably integrated into HEK293 cells was used to screen the Tox21 10K compound library.
Tox21 Assay Protocol Summary:
ER-alpha-bla cells were cultured in assay medium containing 2% charcoal stripped FBS overnight in the culture flasks before the assay was performed. The cells were dispensed at 5,000 cells/5 uL of assay medium per well into black wall/clear-bottom 1536-well plates using a Multidrop Combi (ThermoFisher Scientific, Waltham, MA) dispenser. After the assay plates were incubated at a 37C and 5% CO2 for 4 hr, 23 nL of compounds dissolved in DMSO, positive controls or DMSO only was transferred to the assay plate by a Pintool station (Kalypsys, San Diego, CA), followed by addition of 1 uL of 17beta-estradiol in assay medium using a Flying Reagent Dispenser (Aurora Discovery, San Diego, CA). The plates were incubated at 37C and 5% CO2 for 18 hr. Then 1 uL of LiveBLAzerTM B/G FRET substrate was added using a Flying Reagent Dispenser, the plates were incubated at room temperature for 2 hours, and fluorescence intensity was measured by an Envision plate reader (PerkinElmer, Shelton, CT).

**Q.** How did the Potency turn out when O=C(O)c1cc(=O)c2c(OCC(O)COc3cccc4oc(C(=O)O)cc(=O)c34)cccc2o1 was run?
**A.** inactive

**Q.** Which Potency does the source give for C=C(C)C(=O)O[C@H]1C[C@@H]2CC[C@@]1(C)C2(C)C here?
**A.** inactive

**Q.** For CCCCCCCCCC, which Potency is on record?
**A.** inactive

**Q.** OCc1cccnc1 was tested. Which Potency did it give?
**A.** inactive

**Q.** How did the Potency turn out when COS(C)(=O)=O was run?
**A.** inactive

**Q.** Which Potency does the source give for CCN(CC)CCCC(C)Nc1ccnc2cc(Cl)ccc12 (stereo not given) here?
**A.** inactive

**Q.** For CC(C)(N)CO, which Potency is on record?
**A.** inactive

**Q.** How did the Potency turn out when CCC(O)OC(O)CC (stereo not given) was run?
**A.** inactive

**Q.** Which Potency does the source give for CCCCCC1=CCCC1=O here?
**A.** inactive

**Q.** Cc1ccc(N(C)C)cc1 was tested. Which Potency did it give?
**A.** inactive

**Q.** How did the Potency turn out when CC(c1cc2ccccc2s1)N(O)C(N)=O (stereo not given) was run?
**A.** inactive

**Q.** OCCOCCOCCO was tested. Which Potency did it give?
**A.** inactive

**Q.** Which Potency does the source give for O=[N+]([O-])c1ccc(/C=C/c2ccc([N+](=O)[O-])cc2S(=O)(=O)O)c(S(=O)(=O)O)c1 here?
**A.** inactive

**Q.** For CCOC(=O)NNc1nncc2ccccc12, which Potency is on record?
**A.** inactive

**Q.** For CC(=O)Nc1ccccc1, which Potency is on record?
**A.** inactive

**Q.** Which Potency does the source give for FC(F)(F)c1ccc(Cl)c(Cl)c1 here?
**A.** inactive

**Q.** c1ccc2scnc2c1 was tested. Which Potency did it give?
**A.** inactive

**Q.** How did the Potency turn out when CCN(CC)c1ccc(C(=O)c2ccccc2C(=O)O)c(O)c1 was run?
**A.** inactive

**Q.** C/C=C1/CC2C=CC1C2 (stereo not given) was tested. Which Potency did it give?
**A.** inactive

**Q.** With O=S1(=O)CC=CC1 as the compound, how does the Potency read?
**A.** inactive

**Q.** Which Potency does the source give for CCCCCCCC(=O)OC here?
**A.** inactive

**Q.** CC(O)COCC(C)O (stereo not given) was tested. Which Potency did it give?
**A.** inactive

**Q.** How did the Potency turn out when COc1cc(Cc2cnc(N)nc2N)cc(OC)c1OC was run?
**A.** inactive

**Q.** How did the Potency turn out when O=C(O)CC(C(=O)O)C(CC(=O)O)C(=O)O (stereo not given) was run?
**A.** inactive

**Q.** CCCCCCCCCCCCCCO was tested. Which Potency did it give?
**A.** inactive

**Q.** For COc1ccc(NC(C)=O)cc1N, which Potency is on record?
**A.** inactive

**Q.** Fc1ccc(Br)cc1 was tested. Which Potency did it give?
**A.** inactive

**Q.** OC[C@H]1O[C@@](CO)(O[C@H]2O[C@H](CO)[C@@H](O)[C@H](O)[C@H]2O)[C@@H](O)[C@@H]1O was tested. Which Potency did it give?
**A.** inactive

**Q.** With CCc1cccc(C)c1N as the compound, how does the Potency read?
**A.** inactive

**Q.** Which Potency does the source give for CC1=CCC2CC1C2(C)C (stereo not given) here?
**A.** inactive

**Q.** CCCCCOC(C)=O was tested. Which Potency did it give?
**A.** inactive

**Q.** With CC1=C(C)S(=O)(=O)CCS1(=O)=O as the compound, how does the Potency read?
**A.** inactive

**Q.** With c1ccc(OCCOc2ccccc2)cc1 as the compound, how does the Potency read?
**A.** inactive

**Q.** Which Potency does the source give for CC[C@H](C)C(=O)O[C@H]1C[C@@H](C)C=C2C=C[C@H](C)[C@H](CC[C@@H]3C[C@@H](O)CC(=O)O3)[C@H]21 here?
**A.** inactive

**Q.** CCCCCCOCCO was tested. Which Potency did it give?
**A.** inactive

**Q.** CCCCC(CC)COC(=O)CCCCC(=O)OCC(CC)CCCC (stereo not given) was tested. Which Potency did it give?
**A.** inactive

**Q.** Which Potency does the source give for O=C(O)CCCC[C@@H]1SC[C@@H]2NC(=O)N[C@@H]21 here?
**A.** inactive

**Q.** How did the Potency turn out when C#CCN(C)Cc1ccccc1 was run?
**A.** inactive

**Q.** For C=CCOC(=O)c1ccccc1C(=O)OCC=C, which Potency is on record?
**A.** inactive

**Q.** Cc1cnc(C(=O)NCCc2ccc(S(=O)(=O)NC(=O)NC3CCCCC3)cc2)cn1 was tested. Which Potency did it give?
**A.** inactive
